Compound activity as filed in PubChem BioAssay.
Rows were chosen to be rich in hits. Some 2.4% of all compounds tested hit in one or more screens of this group.
NOD2 RIPK2 PPI: NOD2-RIPK2 protein interaction inhibition | 360,000 compounds, 0.38% hits | inhibition, % at 4.98 µM | CHO BLA complementation NOD2-RIPK2, CCF4 ratio | O43353; in the data active = inhibition above about 21%;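 note: 0% = vehicle only and 100% = reference blocker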
TLR4-MyD88 BLA: inhibitors of human TLR4-MyD88 binding | AID 861 | HeLa CL3-4 TLR4/MyD88 BLA complementation, FRET ratio | inhibition, % at 8.4 µM | 200,000 compounds, 0.18% hits; in the data active = inhibition above about 25%;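 note: 0% = vehicle and 100% = reference inhibitor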
HSF1 inh: HSF1 inhibition; 300,000 compounds, 0.77% hits; AID 2098; activity change, negative = inhibition, % at 7.5 µM (by protocol); NIH3T3-HGL HSE-luciferase, MG132-induced, luminescence 8 h; stronger effect = lower value;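 active = more than half of replicate wells show activity change below -50%, luminescence cut by over half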;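 note: luciferase reports HSF-1 transcriptional activity via heat shock element; 0% = median of DMSO wells and -100% = zero luminescence signal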
TLR9-MyD88 block: TLR9-MyD88 interaction inhibition | Q9NR96+Q99836 | 340,000 compounds, 0.21% hits | CHO BLA complementation TLR9-MyD88, CCF4 FRET ratio | inhibition, % at 4.98 µM | AID 504734;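 active = inhibition above the mean over all tested compounds plus 3 SD, cut at about 21% in these data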;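 note: 0% = DMSO only wells and 100% = clavulanate BLA inhibitor control wells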
Target sequence (Q99836 whole entry, looked up): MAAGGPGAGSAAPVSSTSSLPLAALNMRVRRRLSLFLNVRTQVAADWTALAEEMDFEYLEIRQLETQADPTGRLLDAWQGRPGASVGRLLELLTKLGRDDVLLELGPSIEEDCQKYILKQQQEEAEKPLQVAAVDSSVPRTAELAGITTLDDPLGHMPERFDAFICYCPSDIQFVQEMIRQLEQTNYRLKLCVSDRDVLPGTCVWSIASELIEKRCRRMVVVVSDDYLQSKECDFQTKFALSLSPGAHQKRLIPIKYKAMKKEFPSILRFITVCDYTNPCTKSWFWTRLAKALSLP
Target sequence (Q9NR96 whole entry, looked up): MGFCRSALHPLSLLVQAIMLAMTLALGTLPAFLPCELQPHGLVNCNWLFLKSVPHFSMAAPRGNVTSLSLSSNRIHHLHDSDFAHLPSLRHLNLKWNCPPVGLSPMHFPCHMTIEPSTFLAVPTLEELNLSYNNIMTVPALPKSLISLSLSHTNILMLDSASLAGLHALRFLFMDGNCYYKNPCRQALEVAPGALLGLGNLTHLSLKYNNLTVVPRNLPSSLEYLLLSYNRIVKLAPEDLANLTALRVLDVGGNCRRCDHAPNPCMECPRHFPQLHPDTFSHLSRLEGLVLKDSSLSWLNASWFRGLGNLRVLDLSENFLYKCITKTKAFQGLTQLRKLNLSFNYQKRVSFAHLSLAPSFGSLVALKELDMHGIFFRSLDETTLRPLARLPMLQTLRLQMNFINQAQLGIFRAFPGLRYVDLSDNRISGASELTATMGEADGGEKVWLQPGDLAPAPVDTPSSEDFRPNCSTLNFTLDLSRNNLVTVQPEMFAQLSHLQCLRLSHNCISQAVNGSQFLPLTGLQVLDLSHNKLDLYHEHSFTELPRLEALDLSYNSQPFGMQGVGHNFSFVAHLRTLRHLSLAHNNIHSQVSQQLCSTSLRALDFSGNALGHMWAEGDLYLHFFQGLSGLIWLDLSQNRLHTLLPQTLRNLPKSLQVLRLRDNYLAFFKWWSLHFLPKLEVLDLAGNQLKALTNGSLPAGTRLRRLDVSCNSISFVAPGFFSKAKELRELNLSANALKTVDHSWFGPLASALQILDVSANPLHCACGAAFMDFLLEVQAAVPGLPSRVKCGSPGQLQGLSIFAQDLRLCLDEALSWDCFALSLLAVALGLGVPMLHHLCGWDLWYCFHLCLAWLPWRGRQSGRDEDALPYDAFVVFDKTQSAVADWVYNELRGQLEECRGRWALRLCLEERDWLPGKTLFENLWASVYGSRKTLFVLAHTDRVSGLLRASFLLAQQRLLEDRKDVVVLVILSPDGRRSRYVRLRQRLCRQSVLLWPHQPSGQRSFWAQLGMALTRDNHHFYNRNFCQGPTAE
HSF-1 act: increases HSF-1 driven luciferase reporter signal. 300,000 compounds, 1.7% hits. activation, % at 9 µM. AID 504408. NIH3T3-HGL HSF-1 luciferase reporter, MG132, 8 h; 100% = twice DMSO control signal;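 active = mean replicate activation of at least 50% with a set share of replicates each reaching 50%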;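 note: 0% = median of the neutral control wells and 100% = twice that signal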
TLR4 MyD88 cnf: TLR4-MyD88 interaction inhibition confirmed. shares compounds with TLR4-MyD88 BLA. HeLa CL3-4 BLA complementation, CCF4 FRET ratio. inhibition, % at 8.4 µM. 350 compounds, 50% hits. AID 941;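 active = mean inhibition across three repeat runs above about 25% carried over from the earlier screen, limit read from the data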;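 note: plate controls were DMSO only for no effect and clavulanic acid blocking BLA at full dose for full effect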
BLA inhibitor ct: beta-lactamase inhibition flagged in TLR4-MyD88 counter-screen; inhibition, % at 8.4 µM; shares compounds with TLR4-MyD88 BLA; 350 compounds, 63% hits; HeLa BLA reporter, CCF4 FRET ratio;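 active = mean inhibition over three repeats above about 26% taken from the earlier screen, limit read from the data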;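 note: HeLa cells stably expressing beta-lactamase reporter as counterscreen for TLR4-MyD88 inhibitors; 0% = DMSO and 100% = clavulanic acid full inhibition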
TLR9-MyD88 conf: confirmation of human TLR9-MyD88 binding inhibitors; shares compounds with TLR9-MyD88 block; 680 compounds, 51% hits; inhibition, % at 4.98 µM; CHO TLR9/MyD88 BLA complementation, CCF4 FRET ratio;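 active = mean inhibition across three repeats above about 21% taken from the earlier screen, limit read from the data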;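 note: blue over green emission ratio reports constitutive TLR9 MyD88 association via BLA complementation; 0% = DMSO vehicle wells and 100% = clavulanate BLA inhibitor wells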
BLA counter-1: beta-lactamase reporter inhibition, counter-screen artifact; shares compounds with TLR9-MyD88 block; CHO-BLA cells, CCF4 FRET ratio, BLA reporter; inhibition, % at 4.98 µM; 680 compounds, 7% hits; AID 540251;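 active = mean inhibition above a 50% cutoff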;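 note: counterscreen of TLR9-MyD88 hits on CMV-driven BLA in CHO-K1 cells; 0% = DMSO alone and 100% = clavulanate blocking BLA; higher means less blue over green ratio so more BLA blockade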
TLR9 CHO cytotox: CHO cell toxicity counter-screen for TLR9-MyD88 inhibitors. shares compounds with TLR9-MyD88 block. TLR9-MyD88 CHO cells cytotoxicity, luminescence. inhibition, % at 4.98 µM. 680 compounds, 39% hits; in the data active = inhibition above about 11%
NOD2 RIPK2 conf: NOD2-RIPK2 interaction inhibition confirmed. shares compounds with NOD2 RIPK2 PPI. AID 624370. CHO cells, NOD2-RIPK2 BLA complementation, CCF4 FRET. inhibition, % at 4.98 µM. 1,200 compounds, 70% hits;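 active = mean inhibition across replicates above a set limit taken from the earlier primary screen, cut at about 21% in these data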;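 note: 0% = DMSO-only wells and the high end = clavulanate BLA-blocked wells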
BLA counter-2: counter-screen for NOD2-RIPK2 interaction inhibitors: BLA reporter. shares compounds with NOD2 RIPK2 PPI. CHO BLA reporter, CCF4 FRET ratio, counterscreen. inhibition, % at 4.98 µM. 1,200 compounds, 57% hits;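 active = mean inhibition above the low-control mean inhibition plus three low-control SD, cut at about 11% in these data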;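 note: 0% = DMSO only wells and 100% = clavulanate high control wells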
Starred values were filed as active, the others as inactive; ? = inconclusive; nt = not tested or not shown.

SMILES	NOD2 RIPK2 PPI	TLR4-MyD88 BLA	HSF1 inh	TLR9-MyD88 block	HSF-1 act	TLR9-MyD88 conf	BLA counter-1	TLR9 CHO cytotox	others
Cc1cn(CC(=O)NCCCn2ccnc2)c(=O)[nH]c1=O	-0.6	nt	nt	-9.3	nt	nt	nt	nt
FC(F)(F)c1ccccc1Cc1c(-c2cccc(Br)c2)nc2ccc(Cl)cn12	-0.8	nt	nt	nt	nt	nt	nt	nt
N#Cc1sc2nc(-c3cccs3)cc(-c3ccc(Cl)cc3)c2c1N	24.1*	43.6*	2.0	30.1*	6.2	46.2*	44.9	2.7	TLR4 MyD88 cnf=46.6*;BLA inhibitor ct=74.7*;NOD2 RIPK2 conf=63.8*;BLA counter-2=65.8*
N#C/C(=C\c1ccc(Sc2ccc(Cl)cc2)o1)c1nc2ccccc2[nH]1	33.9*	20.9	nt	34.4*	nt	19.4	23.6	2.4	NOD2 RIPK2 conf=39.4*;BLA counter-2=42.6*
CCCOc1cc(N(CC)CC)ccc1/C=C(/C#N)c1nc2ccc(C)cc2[nH]1	34.0*	23.2	-2.2	21.0*	-9.5	16.3	16.9	-4.5	NOD2 RIPK2 conf=35.0*;BLA counter-2=36.5*
Cc1cc(Cl)n2c(nc3ccccc32)c1C#N	23.3*	45.3*	3.3	-3.9	6.6	nt	nt	nt	TLR4 MyD88 cnf=52.1*;BLA inhibitor ct=55.9*;NOD2 RIPK2 conf=86.5*;BLA counter-2=62.7*
Cn1c(N)c(C(=O)CSc2nnc3n2CCCCC3)c(=O)n(C)c1=O	-6.5	nt	nt	-2.4	nt	nt	nt	nt
CCc1ccc2nc(N(CCN(C)C)C(=O)/C=C/c3cccs3)sc2c1	9.8	nt	1.6	3.5	12.1	nt	nt	nt
CCS(=O)(=O)c1ncc(Cl)c(C(=O)Nc2ccc(S(=O)(=O)N3CCC(C)CC3)cc2)n1	96.5*	nt	-84.7*	57.9*	-84.5	48.7*	42.6	98.9*	NOD2 RIPK2 conf=96.0*;BLA counter-2=48.4*
O=[N+]([O-])c1ccc(N2N=C(c3ccccc3)CC2c2ccccc2O)cc1 (centres undefined)	39.0*	nt	6.4	39.5*	0.7	32.6*	37.7	5.8	NOD2 RIPK2 conf=51.3*;BLA counter-2=64.8*
COCC(=O)N1C[C@H]2CON(C)[C@H]2C[C@H]1c1cccc(-c2ccccc2)c1	-7.3	nt	nt	0.9	nt	nt	nt	nt
Cc1nn(C)c(C)c1/C=N/NC(=O)CCn1nc(C)c([N+](=O)[O-])c1C	-0.6	-4.1	2.9	27.6*	5.8	-1.8	0.5	-0.7
O=C(CCl)Nc1ccc(-c2ccccc2)cc1	-2.6	-13.4	?	1.1	-47.6	nt	nt	nt
CCOC(=O)c1c(N)sc(C(=O)Nc2ccccc2)c1C	-14.1	-1.1	-3.6	8.1	13.9	nt	nt	nt
CCOC(=O)C1CCN(c2ccccc2CN2CCN(c3ccccc3OCC)CC2)CC1	-2.6	nt	-21.4	-0.3	-28.7	nt	nt	nt
CN(C(=O)CN1C(=O)c2cccc(N)c2C1=O)C1CCCCC1	60.8*	nt	nt	29.1*	nt	17.4	20.0	1.6	NOD2 RIPK2 conf=50.9*;BLA counter-2=48.8*
Cc1nc(N2N=C3/C(=C/c4ccc(F)cc4)CCCC3C2c2ccc(F)cc2)sc1C(=O)N(C)C (centres undefined)	42.4*	41.5*	6.5	20.7	16.9	nt	nt	nt	TLR4 MyD88 cnf=37.4*;BLA inhibitor ct=64.8*;NOD2 RIPK2 conf=57.2*;BLA counter-2=65.0*
Cc1ccc(C(OCC(O)CNCc2ccc(F)cc2)c2ccccc2)cc1 (centres undefined)	6.0	nt	-0.8	-7.0	9.4	nt	nt	nt
[O-][n+]1ccccc1SCc1ccccc1	-5.9	nt	0.5	-6.5	4.2	nt	nt	nt
CCCCCCNC(=O)O[C@H]1C[C@H](C(=O)OC)[C@H](C(=O)OC)C2CN(S(=O)(=O)c3ccc(C)cc3)C[C@@]21O (some centres undefined)	-0.2	nt	nt	0.9	nt	nt	nt	nt
